ChEMBL document CHEMBL3433997, “St. Jude Leishmania screening dataset” (2016)

molecular target: Solute carrier family 2, facilitated glucose transporter member 1 (Homo sapiens) (UniProt P11166); experiment: ST_JUDE_LEISH: Cytotoxicity at 2uM final concentration against transgenic Leishmania Mexicana promastigotes LmGLUT1 that are glucose transport deficient and complemented with the human glucose transporter GLUT1. Activity is measured by DNA content using SYBR green in vitro; format: functional
Sequence (P11166 whole entry): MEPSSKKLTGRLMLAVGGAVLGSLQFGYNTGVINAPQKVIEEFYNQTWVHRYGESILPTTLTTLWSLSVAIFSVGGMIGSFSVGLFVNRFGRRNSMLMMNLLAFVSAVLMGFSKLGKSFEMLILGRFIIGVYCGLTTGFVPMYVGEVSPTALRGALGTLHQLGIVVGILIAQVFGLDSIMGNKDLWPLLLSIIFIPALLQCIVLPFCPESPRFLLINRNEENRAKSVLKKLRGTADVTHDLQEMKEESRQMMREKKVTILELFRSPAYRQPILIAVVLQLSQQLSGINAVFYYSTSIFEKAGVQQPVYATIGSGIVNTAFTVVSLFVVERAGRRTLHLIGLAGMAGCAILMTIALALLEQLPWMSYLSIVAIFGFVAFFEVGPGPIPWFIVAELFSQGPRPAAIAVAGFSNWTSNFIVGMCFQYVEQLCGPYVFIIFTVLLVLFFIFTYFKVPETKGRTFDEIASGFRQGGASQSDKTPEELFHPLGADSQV

Q: Which inhibition does the source give for `Cc1cc(NC2CCN(Cc3ccccc3)CC2)nc(NCCCCc2ccccc2)n1` here?
A: 23.4%

Q: How did the inhibition turn out when `Cc1nc2ccccc2n1C1CC2CCC(C1)N2CCC1(c2ccccc2)CCN(C(=O)Nc2ccc(C(F)(F)F)cc2)CC1` (stereo not given) was run?
A: 4.65%

Q: With `O=c1cc(NCCCNCc2cccc(SC(F)(F)F)c2)[nH]c2ccccc12` as the molecule, how does the inhibition read?
A: 3.33%

Q: How did the inhibition turn out when `Oc1cc(NCCCNC2CCc3c(Cl)cc(Cl)cc32)nc2ccccc12` (stereo not given) was run?
A: 0.63%

Q: `O=S(=O)(Nc1cccc(CCN2CCC(N3CCCCC3)CC2)c1)c1ccc(Oc2ccccc2)cc1` was tested. Which inhibition did it give?
A: 4.33%

Q: Which inhibition does the source give for `COc1cc(F)c2ncc(Cl)c([C@@H](O)CN3CCC(NCc4ccc5c(n4)NC(=O)CO5)CC3)c2c1` here?
A: 6.57%

Q: For `Cc1cc(Nc2ccc(C(C)(C)C)cc2)c2[nH]ncc2n1`, which inhibition is on record?
A: 16.1%

Q: For `CC(C)(C)c1ccc(CN2CCC(CNC(=O)c3cc(-c4cccc(C(F)(F)F)c4)cs3)C2)cc1` (stereo not given), which inhibition is on record?
A: -1.18%

Q: For `COc1ccc2cc(C(c3nnnn3CC3CCCO3)N3CCc4ccccc43)c(=O)[nH]c2c1` (stereo not given), which inhibition is on record?
A: 2.55%

Q: With `CCOc1ccc2c(=NN=Cc3cc(OC)c(OC)cc3OC)cc(C)[nH]c2c1` as the molecule, how does the inhibition read?
A: 3.1%

Q: How did the inhibition turn out when `COc1ccc(NC(=O)CCNc2cc(C)nc(NCc3ccccc3C)n2)cc1` was run?
A: 5.23%

Q: Which inhibition does the source give for `Nc1ccc2[nH]cc(C3CCN(CCC4CCN(C(=O)/C=C/c5ccc(Cl)c(Cl)c5)CC4)CC3)c2n1` here?
A: 1.27%

Q: How did the inhibition turn out when `c1ccc2c(NCCCCCCCNc3ccnc4ccccc34)ccnc2c1` was run?
A: 13.5%

Q: `Cc1ccc2ncc(Cl)c(CCN3CCC(NCc4ccc5c(n4)NC(=O)CS5)CC3)c2n1` was tested. Which inhibition did it give?
A: 3.75%

Q: For `O=S(=O)(NCCN1CCCC1)c1ccc(-c2ccc(CNCc3ccccc3)cc2)cc1F`, which inhibition is on record?
A: 3.64%

Q: For `CSC1=NC(=Nc2ccccc2C)C2(CCC(C(C)(C)C)CC2)N1c1ccccc1Cl` (stereo not given), which inhibition is on record?
A: -1.03%

Q: How did the inhibition turn out when `CCc1ccc(NC(=O)c2ccc(CN3CCCN(CC4CCCCC4)CC3)cc2)cc1` was run?
A: 7.57%

Q: For `O=C(NCCCCN1CCC(c2ccc3c(c2OCc2ccncc2)CCCC3)CC1)c1ccc(-c2ccc(C(F)(F)F)cc2)cc1`, which inhibition is on record?
A: 1.51%

Q: `O=C(Nc1cccc(CN2CCCN(Cc3ccc(O)cc3)CC2)c1)c1cc2ccccc2s1` was tested. Which inhibition did it give?
A: -1.48%

Q: Which inhibition does the source give for `COc1ccccc1CCNc1nc(C)cc(N[C@@H](CC(C)C)C(=O)NCc2cccs2)n1` here?
A: 6.71%

Q: Which inhibition does the source give for `COc1cc(Cc2cnc(N)nc2N)cc(OC)c1OCCCCC(=O)O` here?
A: -0.54%

Q: For `O=C(Nc1cccc(-c2ccc(NCCCN3CCCC3)nc2)c1)c1ccccc1`, which inhibition is on record?
A: 5.13%

Q: Which inhibition does the source give for `Cc1cccc2nc(-c3ccc(-c4ccc(NC(=O)C(C)CN(C)C)cc4)cc3)[nH]c12` (stereo not given) here?
A: 11.2%

Q: For `C=CCn1c(=N)c(C(=O)NC2CCCCC2)cc2c(=O)n3cccc(C)c3nc21`, which inhibition is on record?
A: 11.3%

Q: Which inhibition does the source give for `CCC(=O)c1c(C)n(-c2ncnc3c2nc(C)n3-c2ccc(C)cc2C)c2ccccc12` here?
A: 4.6%

Q: Which inhibition does the source give for `COc1cc(C(=O)Nc2cccc(-c3cn4ccc(C)cc4n3)c2)cc(OC)c1OC` here?
A: 17.1%

Q: With `COc1ccc(-n2c(=O)c3c(n4c(SC(C)C)nnc24)-c2ccccc2CC32CCCCC2)cc1` as the molecule, how does the inhibition read?
A: 1.32%

Q: `Cc1cccc(/C=C/C(=O)NC2CCC(N3CCC(c4ccccc4C)CC3)CC2)c1` (stereo not given) was tested. Which inhibition did it give?
A: -2.65%

Q: `CC(=O)Nc1nc(C(=O)Nc2ccc(-c3cccc(-c4nc5cccc(C)c5[nH]4)c3)cc2)cs1` was tested. Which inhibition did it give?
A: 8.57%

Q: `CCCCCN1CCCC(NS(=O)(=O)c2ccc(C(=O)Nc3cccc(C(F)(F)F)c3)cc2)C1` (stereo not given) was tested. Which inhibition did it give?
A: 1.16%

Q: Which inhibition does the source give for `CN1CCCc2ccc(NC(=O)Nc3ccc(Cl)c(Cl)c3)cc2C1` here?
A: -0.95%

Q: For `COCCNCc1ccc(-c2ccc(CNC3CCN(Cc4ccccc4)CC3)cc2)cc1`, which inhibition is on record?
A: 0.78%

Q: `COC(=O)c1cccc(CNCc2cccc(-c3cccc(-c4nc5cc(C(F)(F)F)ccc5[nH]4)c3)c2)c1` was tested. Which inhibition did it give?
A: -1.41%

Q: With `C=CCc1cc(C2CCN(CCCCNC(=O)c3ccc(-c4ccc(C#N)cc4)cc3)CC2)c(OCC(N)=O)c2c1CCCC2` as the molecule, how does the inhibition read?
A: 0.81%

Q: `Cc1ccc(CNC(=O)c2cc3c(=O)n4ccccc4nc3n(CCCN3CCOCC3)c2=N)cc1` was tested. Which inhibition did it give?
A: 8.03%

Q: `O=C(/C=C/c1ccc(Cl)c(Cl)c1)NCCCCCN1CCCN(C(=O)Nc2ccc(Cl)c(C(F)(F)F)c2)CC1` was tested. Which inhibition did it give?
A: -0.86%

Q: With `O=c1ccc2ccc(F)c3c2n1CC3CN1CCC(NCc2cccc(-c3ccccc3F)c2)CC1` (stereo not given) as the molecule, how does the inhibition read?
A: 19.1%

Q: For `CC(Cc1ccc(C(=O)N2CCN(C(=O)c3ccc(CC(C)NCCc4cccc(Cl)c4)cc3)CC2)cc1)NCCc1cccc(Cl)c1` (stereo not given), which inhibition is on record?
A: 6.51%

Q: With `COc1cc(C(=O)NCc2nn(CCN3CCC(N4CCCC4)CC3)cc2-c2ccc(Cl)c(Cl)c2)cc(OC)c1OC` as the molecule, how does the inhibition read?
A: -2.77%

Q: How did the inhibition turn out when `COc1cccc(NC(=O)N2CCOC(CCN3CCC4(CCc5ccccc54)CC3)(c3ccc(Cl)c(Cl)c3)C2)c1` (stereo not given) was run?
A: 7.21%
